From PubChem BioAssay AID1645855 (Buhrlage Lab, Dana-Farber Cancer Institute and Novartis …, 2021)
Hit rate of the full screen: of about 47,000 compounds, about 3,100 (6.6%) were called active. Cut-off read from the data, not from the text of the source: active = inhibition above about 30%; inactive = the rest. The sample as a whole holds a higher share of actives than the screen did.

What follows are compounds tested against Ubiquitin carboxyl-terminal hydrolase 17-like protein 5 (Homo sapiens) (UniProt A8MUK1) (assay: inhibitors of human USP17 deubiquitinase (AID 1645855)). Conditions: purified USP17, Ub-rhodamine cleavage fluorescence, 3 h; at 50 µM; active compounds read high.
Sequence of Ubiquitin carboxyl-terminal hydrolase 17-like protein 5 (Homo sapiens) (A8MUK1 whole entry, looked up): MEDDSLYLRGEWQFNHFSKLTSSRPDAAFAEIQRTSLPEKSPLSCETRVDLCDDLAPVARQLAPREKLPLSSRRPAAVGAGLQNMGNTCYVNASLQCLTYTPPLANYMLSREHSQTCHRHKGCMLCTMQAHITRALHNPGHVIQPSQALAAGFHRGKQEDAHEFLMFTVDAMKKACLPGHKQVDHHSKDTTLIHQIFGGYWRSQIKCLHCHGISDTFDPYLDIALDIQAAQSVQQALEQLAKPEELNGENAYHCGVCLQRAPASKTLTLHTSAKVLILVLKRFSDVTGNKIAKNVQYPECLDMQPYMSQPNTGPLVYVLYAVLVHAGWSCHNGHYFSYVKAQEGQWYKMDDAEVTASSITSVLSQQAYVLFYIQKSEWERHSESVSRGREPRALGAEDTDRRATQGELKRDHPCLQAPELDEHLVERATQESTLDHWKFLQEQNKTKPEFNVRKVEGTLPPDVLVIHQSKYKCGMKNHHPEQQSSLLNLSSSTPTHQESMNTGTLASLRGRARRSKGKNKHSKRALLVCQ

inhibition, active:
Cc1ccc(CNC(=O)CCCn2c(=O)c3sccc3n(CC(=O)OCc3ccccc3)c2=O)cc1 47.4%
Cc1cc(O)c(=O)cc2c1C[C@H]1CC(C)(C)/C=C/C[C@@]3(C)Oc4cc(=O)c(O)cc(C)c4C[C@@H]3C[C@H](O)[C@]1(C)O2 40.2%
COC(=O)COc1cccc2c(=O)n(CC(=O)N3CCc4ccccc43)ccc12 35.8%
O=C(Cn1c(-c2nc(-c3ccc(F)cc3)no2)cccc1=O)N1CCCC1 33%
C=C(NC(=O)C(=C)NC(=O)c1csc(C2=N[C@@H]3c4csc(n4)[C@H]4NC(=O)c5csc(n5)[C@H]([C@](C)(O)[C@@H](C)O)NC(=O)C5CSC(=N5)/C(=C/C)NC(=O)C([C@@H](C)O)NC(=O)c5csc(n5)[C@]3(CC2)NC(=O)[C@H](C)NC(=O)C(=C)NC(=O)[C@H](C)NC(=O)C([C@@H](C)CC)NC2C=Cc3c(C(C)O)cc(nc3[C@H]2O)C(=O)OC4C)n1)C(N)=O (stereo partly drawn) 53.2%
O=C(Cc1c(Cl)cccc1Cl)NCc1cccc(C(F)(F)F)c1 34.4%
Cc1cc(NC(=O)COC(=O)c2cccc(C)c2O)ccc1Br 37%
COc1ccc(CNC(=O)c2ccccc2-c2ncc(-c3ccccc3)o2)cc1 37.9%
COc1ccc(N(Cc2cc(=O)[nH]c3ccccc23)C(=O)c2ccc(Cl)cc2)cc1 39.6%
CCOc1ccc(-c2noc(-c3nn(-c4cccc(OC)c4)ccc3=O)n2)cc1 72.3%
CNS(=O)(=O)c1ccc(CNC(=O)c2cc(-c3ccc(C)cc3)no2)cc1 65%
COc1ccc(NS(=O)(=O)c2cc(NC(=O)CC(=O)c3ccc([N+](=O)[O-])cc3)ccc2C)cc1 39.9%
Clc1cc2nc(N3CCN(c4ccccn4)CC3)c3nncn3c2cc1Cl 31.5%
Cc1nn(-c2ccc(F)cc2F)c2c1C(C(=O)c1cc3ccccc3o1)CC(=O)N2 (stereo not drawn) 31.3%
O=C(Cc1ccccc1Cl)Nc1ccc(N2CCOCC2)cc1 31.6%
O=C(CN1C(=O)C2CCCC2=Nc2ccccc21)Nc1ccc(F)cc1F (stereo not drawn) 59.2%
CC(C)Cc1nc2sc3c(NCc4ccco4)ncnc3c2c2c1CCC2 43.3%
N#Cc1ccccc1OCC(=O)Nc1ccc(-c2cn3ccsc3n2)cc1 46.9%

inhibition, inactive:
Cc1nn(C)cc1C(=O)Nc1cnn(C)c1C(N)=O 5.15%
Cc1cccc(N2CC(C)Cn3c2nc2c3c(=O)n(CC(=O)OCc3ccccc3)c(=O)n2C)c1 (stereo not drawn) -3.33%
COC(=O)c1cccc(Nc2c(-c3ccccc3)nc3cnc(Br)cn23)c1 -68.2%
O=C1N[C@H]2OCCC[C@H]2[C@H](c2ccccc2C(=O)O)N1 -6.46%
O=C(COC(=O)c1ccc(F)c(S(=O)(=O)N2CCOCC2)c1)NCc1ccc2c(c1)OCO2 16.1%
O=C(c1cc2ccccc2[nH]1)N1CCCC2(COCCN(c3cccnc3)C2)C1 (stereo not drawn) 16.4%
COc1ccc(-c2cc(C(=O)Nc3sccc3C(N)=O)c3ccccc3n2)cc1 -139%
Cc1nc(C2CCN(S(C)(=O)=O)CC2)nc2c1CCC(=O)N2CC(C)C -7.01%
O=C(NCCc1c[nH]c2ccccc12)c1cc2cc(Cl)ccc2o1 23%
CCc1cc(=O)n(CC(=O)NCc2ccccc2)c(N2CCOCC2)n1 -0.113%
Cn1c(=O)c2c(SCC(=O)N3CCC(Cc4ccccc4)CC3)nc(-c3cccs3)nc2n(C)c1=O 2.08%
COc1ccc(Cl)cc1NC(C)c1nc2sc(C)c(C)c2c(=O)[nH]1 (stereo not drawn) -21.9%
O=C(c1sc2cnccc2c1-n1cccc1)N1CCc2ccccc2C1 8.13%
COc1ccc(S(=O)(=O)N(C(=O)c2ccccc2)c2ccc3oc4c(c3c2)CCCC4)cc1 -2.79%
Cc1cccc(CNC(=O)C2CCN(c3cnc4nccnc4c3)CC2)c1 -128%
CN1CCN(c2ncc3c(=O)n(Cc4ccccn4)ccc3n2)CC1 11.4%
O=C(Nc1ccc2oc(-c3ccccc3)nc2c1)c1cccc(-n2cnnc2)n1 -0.426%
Cc1ccc(N(C)C(=O)CCn2cnc3ccccc3c2=O)cc1 -3.3%
CC(=O)O[C@H]1CC[C@@]2(C)C(CC[C@]3(C)C2CCC2[C@@]4(C)CC[C@H](C(C)(C)O)C4C[C@H](O)[C@]23C)C1(C)C (stereo partly drawn) 0.105%
CCN1CCN(c2nc3c(c(=O)[nH]c(=O)n3C)n2CC(O)c2ccccc2)CC1 (stereo not drawn) -4.6%
Cc1oc(-c2ccccc2Cl)cc1C(=O)Nc1ccc(F)cc1 -7.25%
O=c1c2[nH]c3ccc(F)cc3c2ncn1CCN1CCCC1 6.33%
Cc1nn(-c2ccccc2)c(C)c1S(=O)(=O)Nc1ccccc1C(N)=O 7.84%
COc1cccc(Cc2cncc(C(=O)N3CCNC(=O)C3)c2)c1 6.62%
CCCOc1ccc(-c2csc3ncn(CCc4ccccc4)c(=O)c23)cc1 13.1%
CCOC(=O)c1cc2c(ccn2-c2ccc(F)cc2)n1Cc1ncc(C)c(OC)c1C -32%
Cc1nn(-c2ccc(F)cc2F)c2c1C(C(=O)c1ccc3c(c1)OCO3)CC(=O)N2 (stereo not drawn) 9.19%
O=C(NC1CC1)c1cccc(OCC2CCCN(C(=O)c3cc(F)ccc3F)C2)c1 (stereo not drawn) -3.72%
CCOCCCNc1ncnc2c1sc1nc(N3CCOCC3)c3c(c12)CC(C)(C)OC3 -1.37%
CCc1nc2ccc(C(=O)Nc3nc(-c4ccc5c(c4)CCN5C(=O)c4ccc(C)cc4)c(C)s3)cc2nc1CC -24.7%
Cc1cnc(N2CCC3(CC2)[C@@H]2CN(Cc4cccnc4)C[C@@H]2C(=O)N3C)nc1 -34.9%
COc1cc(CNc2nn[nH]n2)ccc1OCc1ccc(C)cc1 5.1%
O=C(CCc1nc2sc3c(c2c(=O)[nH]1)CCCC3)Nc1ccc(F)cc1 2.56%
O=C(Cn1cc(S(=O)(=O)Cc2ccccc2F)c2ccccc21)N1CCCCCC1 -0.288%
COc1ccc(CN(C)c2ccc(S(=O)(=O)Nc3ccccn3)cn2)cc1 6.32%
O=C(NCCc1ccc(F)cc1)N1CC[C@@H]2CN(Cc3ccncc3)S(=O)(=O)[C@@H]2CC1 -15.9%
N#Cc1ccccc1NC(=O)c1cccc2c1SCCC2=O 8.87%
Cc1nn2c(S(=O)(=O)NCc3ccccc3F)c(C)nc2s1 18.9%
Cn1cc(CN2CCC3(CC2)Nc2cc(Cl)ccc2C2=NCCN23)cn1 -4.3%
COc1ccc(CCNC(=O)c2ccccc2OCc2ccc(F)cc2)cc1 16.7%
CCc1nnc(NC(=O)c2cc(-c3ccc(C)c(C)c3O)n[nH]2)s1 16.7%
Cc1ccc(-c2cc(=O)[nH]c(NCc3ccccc3)n2)cc1 -6.42%
CCC(C)Cc1ccc2c(c1O)C(=O)OC(CC(\C=C/C=C\C=C\c1coc(CC(O)C(C)C(O)CC)n1)OC)C2 (stereo not drawn) 14.5%
Cc1ccc(Cn2cc(-c3noc(-c4ccc[nH]4)n3)nn2)cc1 0.022%
Cc1nc(C2CCCN2)nc2c1CCC(=O)N2CC1CCCCC1 (stereo not drawn) 3.63%
COc1ccc(CC(=O)Nc2ccc3c(c2)CCC3)cc1S(=O)(=O)N1CCOCC1 -13.3%
Cc1ccc(CC(=O)N2CCN(C(=O)c3cc(-c4ccccn4)n[nH]3)CC2)cc1 -21.8%
Cc1ccccc1Nc1nc(N)nc(CN2CCCC2c2cccn2C)n1 (stereo not drawn) -130%
Cc1nc(-c2ccc(C)c(S(=O)(=O)NCC(=O)Nc3cccc(Cl)c3)c2)no1 -1.55%
O=C(Nc1ccc2sc(NC(=O)C3CCCCC3)nc2c1)NC1CCCC1 20.6%
CCc1nc2ccc(C(=O)Nc3nc(-c4ccc5c(c4)CCN5C(=O)c4ccccc4C)c(C)s3)cc2nc1CC -14.3%
COc1ccc(CNC(=O)CSc2nnc3c4ccccc4nc(-c4ccco4)n23)cc1 -17%
Cc1ccc(NC(=O)c2ccc3c(c2)N(S(C)(=O)=O)CC3)cc1C -24.5%
O=C(NCCC1=CCCCC1)c1ccc(-c2noc(-c3ccccc3)n2)s1 2.81%
Cc1cccc(NC(=O)Cn2c(C)ccc(NC(=O)Nc3cccc(C)c3)c2=O)c1 14%
CCOc1ccc2[nH]c3c(=O)n(Cc4cccnc4)cnc3c2c1 25.4%
Cc1ccc(-c2n[nH]c3c2CN(S(=O)(=O)C2CC2)CC3)cc1 -2.42%
Cc1cc(N2CCOCC2)nc2ccc(NC(=O)CCC(=O)N3CCN(c4ccccn4)CC3)cc12 -15.4%
Cc1cc(C)n2nc(CN(Cc3ccccc3)C(=O)c3ccccc3)nc2n1 -5.53%
O=C(CSc1ncnc2nc[nH]c12)NC1CCCCC1 -12.5%
Cc1ccc(S(=O)(=O)Nc2nc3ccccc3n3nnnc23)cc1 -34.7%
COc1cccc(CCNC(=O)Cc2cc(-c3ccc(C)cc3)on2)c1 -2.69%
CN1CCn2c(-c3cccnc3)cnc2C12CCN(Cc1cccnc1)CC2 -23.9%
COCCNC(=O)C1c2ccccc2C(=O)N(C2CCCC2)C12CCCCC2 (stereo not drawn) -1.76%
O=C(Nc1ccc(F)cc1)C1CCCN(C(=O)c2cc(-c3ccccn3)n[nH]2)C1 (stereo not drawn) -40%
Cn1c(=O)c2c(ncn2CC(=O)OCc2cccc([N+](=O)[O-])c2)n(C)c1=O -12.3%
CN1[C@@H](CCC(=O)N2CCN(c3ccccc3)CC2)CNC(=O)[C@H]2NCC[C@H]21 7.19%
O=C(NCC(c1ccccc1)N1CCCCC1)c1cc(-c2cccs2)on1 (stereo not drawn) -11.5%
O=C(NCc1ccccc1)c1cc(-c2ccncc2)n[nH]1 -3.2%
Cc1ccc(Cc2nnc(C(=O)NC(C)c3ccccc3)o2)cc1 (stereo not drawn) 4.41%
